Data on 37 molecules can be found in paper PMC5540273 (PLoS ONE, 2017).

Molecules are shown by their SMILES.
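Note: KINOMEscan kinase panel screen.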

The test relates to NEK3. To be noted: concentration: 1 μM, replicates: in singlicate; n = 1.
With `CN1CCN(Cc2ccc(NC(=O)Nc3ccc(N(C)c4ccnc(Nc5ccc(CS(C)(=O)=O)cc5)n4)cc3)cc2)CC1.Cl` [GW827654], the “%Inh” value was 16%.

With `COc1cccc(-c2nc(-c3ccccc3)[nH]c2-c2ccncc2)c1` [SB-610250], the “%Inh” value worked out at 11%. `CN(C)CCNS(=O)(=O)c1ccc(-c2ccnc3[nH]ccc23)cc1` [GSK977620]: the “%Inh” value turned out to be 0%. `N#CC1(c2cccc(C(=O)Nc3cccc(Oc4ccc5nc(NC(=O)C6CC6)sc5n4)c3)c2)CC1`: the “%Inh” value worked out at 30%. For the molecule `CCNC(=O)/C=C/c1n[nH]c2cc(Sc3ccccc3C(=O)NC)ccc12`, the “%Inh” value was found to be 26%. Turning to `CCn1cnc2c(NCc3ccccc3)ncnc21` [SKF-96418], the “%Inh” value worked out at 24%. As for `CN(c1ccc2c(c1)nc(NCc1ccccc1)n2C)c1ccnc(Nc2ccc(CS(C)(=O)=O)cc2)n1.Cl` [GW811603], the “%Inh” value is 20%. As for `Cl.O=C(Nc1ccc(Oc2ccc3[nH]c(NC(=O)c4ccco4)nc3c2)cc1)Nc1cc(C(F)(F)F)ccc1F` [GW683134], the “%Inh” value is given as 0%. With `Nc1ncc(-c2cn[nH]c2)c2scc(-c3ccc4c(c3)CCN4C(=O)Cc3ccccc3)c12` [GSK2593067], the “%Inh” value was 0%.

Consider `Cc1ccc(NC(=O)c2ccc(Cl)c(Cl)c2)cc1-c1ccc(C(=O)Nc2ccncc2)cc1` [GSK1398460], for which the “%Inh” value is recorded as 16%. For the molecule `COC(=O)Nc1nc2ccc(Oc3ccc(NC(=O)Nc4cc(C(F)(F)F)ccc4F)cc3)cc2[nH]1.Cl` [GW654607], the “%Inh” value stood at 0%. To `COc1ccc(C)c(Nc2ccnc(Nc3ccc(-c4cnc[nH]4)cc3)n2)c1.Cl` [GW784041] belongs 7%. `CCNc1nccc(-c2c(-c3ccc(F)cc3)ncn2C2CCN(C)CC2)n1`: the “%Inh” value was determined as 0%. Regarding `CS(=O)(=O)c1cccc(CNc2nc(Nc3ccc4c(c3)CCC(=O)N4)ncc2C(F)(F)F)c1`, the “%Inh” value is 37%. Take `Cc1ccc(NC(=O)c2ccnc(N3CCCCC3)c2)cc1-c1ccc(C(=O)NCC2CC2)cc1` [GW775610]: the “%Inh” value came out at 4%. Take `CN(C)c1ncnc2nc[nH]c12` [SKF-31736]: the “%Inh” value turned out to be 41%.

In the case of `Cc1ccc(Nc2ccnc(Nc3ccc(C)c(F)c3)n2)cc1O.Cl` [GW582868], the “%Inh” value is 10%. Consider `Cc1ccc(O)cc1Nc1ccnc2ccc(C(C)(C)C)cc12` [GW856805], for which the “%Inh” value worked out at 39%. Consider `Cn1cc(-c2ccc3c(c2)CCN3C(=O)Cc2cc(F)cc(C(F)(F)F)c2)c2c(N)ncnc21` [GSK2635225], for which the “%Inh” value is reported as 0%. `CN(c1ccc(F)c(NC(=O)c2cccc(OC(C)(C)C#N)c2Cl)c1)c1ccc2nc(NC(=O)C3CC3)sc2n1`: the “%Inh” value came out at 7%. For `CC(C)NCC(Cc1ccccc1)NC(=O)c1cc(Br)c(-c2ccnc3[nH]ccc23)s1.Cl.Cl` (stereo not shown) [GSK1383281] the value was 16%. With `CCOc1nccc(-c2c(-c3ccc(F)cc3)ncn2C2CCNCC2)n1` [SB-249175], the “%Inh” value is given as 13%. Turning to `CN(C)CCOc1ccc(-c2cc(-c3ccc(Cl)c(O)c3)c(-c3ccncc3)[nH]2)cc1.Cl.Cl` [SB-684387], the “%Inh” value is 2%. Turning to `O=C(O)C(F)(F)F.O=c1[nH]ccc2nc(N[C@@H]3CCNC3)nc(Nc3cc(Cl)cc(Cl)c3)c12` [GSK2188764], the “%Inh” value was found to be 23%. To `CNc1nccc(-c2ccc3c(N)n[nH]c3c2)n1` [GSK2206003] belongs 2%. With `CC(C)c1nc(-c2ccc(F)c(NS(=O)(=O)c3c(F)cccc3F)c2)c(-c2ccnc(Nc3ccc(N4CCOCC4)nc3)n2)s1` [GSK1804250], the “%Inh” value is on record as 3%. For `Cc1ccc(-c2ccc3occ(-c4ccc(S(C)=O)cc4)c3c2)nn1` (stereo not shown) the value was 30%. As for `Nc1ncnc2scc(-c3ccc(NC(=O)Cc4cc(F)ccc4F)cc3)c12.O=C(O)C(F)(F)F` [SB-731254-M], the “%Inh” value came out at 35%. In the case of `COc1cc(Nc2nccc(N3CCC(NC(=O)Nc4ccc5c(c4)OCO5)C3)n2)cc(OC)c1OC` (stereo not shown) [GSK1379766], the “%Inh” value was 45%.

For `O=C(Nc1n[nH]c2cc(-c3cccs3)ccc12)C1CC1` [SB-731284], the “%Inh” value was determined as 20%. For `Fc1cc(Cl)ccc1Nc1ccnc2cc(-c3ccc(CN4CCSCC4)o3)ccc12` [GW560106] the value was 5%; for `COc1cccc(CC(=O)N2CCc3cc(-c4cn(C)c5ncnc(N)c45)ccc32)c1` [GSK2608899], 4%; for `COc1ccc(C2=C(Nc3cccc(O)c3)C(=O)NC2=O)cc1` [SB-390766], 18%. To `Cc1ccc(O)cc1Nc1ccnc2cc(-c3ccc(CN4CCCCC4)o3)ccc12` [GW557777] belongs 3%. For `Cc1ccc(C)c(NC(=O)Nc2ccc(C)c(-c3ccc(C(=O)Nc4ccncc4)cc3)c2)c1` [GSK1398473] the value was 5%; for `Cc1cc(-c2ccnc(Nc3cccc(C#N)c3)n2)cc(C)c1O` [GSK1440913], 43%; for `Nc1ncc(-c2ccc3nccc(-c4ccncc4)c3c2)cc1S(=O)(=O)N1CCCCC1` [GSK1693850], 4%.
